Measurements published in PubChem BioAssay AID1159580 (chemical genetic matrix, 2015).
“And” between values parts separate entries of the source, which are not always exact repeats. Equal entries are not always repeated. In all, about 5,500 compounds went through this assay and about 2,000 (36%) were called active. Another 18% or so got no clear call; they are omitted. No stated cut-off is given here; in the data, active means normalized growth mostly below about 0.91 (no sharp cut-off); inconclusive means no clear call, values can overlap the other calls; inactive means mostly above about 0.92. This is one part of the list.

Assay: chemical genetic growth profiling, strain panel (AID 1159580);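 further: tested at 20 µM; growth read once vehicle control cultures reached saturation at 30 °C; 1 = growth at the plate median or of vehicle wells; lower values mean less growth of the strain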
Details: S. cerevisiae deletion strains, growth OD

Measured: normalized growth

CCOP(=S)(OCC)Oc1ccc2c(C)c(Cl)c(=O)oc2c1
inactive: locus YAL013W, strain DEP1, hits give low values 0.987 | locus YAL021C, strain ccr4, hits give low values 0.997 | locus YAL026C, strain drs2, hits give low values 0.96 | locus YAL030W, strain snc1, hits give low values 0.976 | locus YBL061C, strain skt5, hits give low values 0.96 | locus YBR009C, strain hhf1, hits give low values 0.982 | locus YBR021W, strain FUR4, hits give low values 0.97 | locus YBR023C, strain chs3, hits give low values 0.944 | locus YBR171W, strain sec66, hits give low values 0.939 | locus YBR229C, strain ROT2, hits give low values 0.955 | locus YBR231C, strain swc5, hits give low values 0.979 | locus YBR279W, strain paf1, hits give low values 0.971 | locus YCL016C, strain dcc1, hits give low values 0.984 | locus YCL029C, strain bik1, hits give low values 0.984 | locus YCL061C, strain MRC1, hits give low values 0.96 | locus YCL069W, strain vba3, hits give low values 0.957 | locus YCR088W, strain abp1, hits give low values 0.964 | locus YDL005C, strain med2, hits give low values 0.959 | locus YDL035C, strain GPR1, hits give low values 0.978 | locus YDL040C, strain nat1, hits give low values 0.964 | locus YDL074C, strain BRE1, hits give low values 0.907 | locus YDL101C, strain DUN1, hits give low values 0.975 | locus YDL134C, strain PPH21, hits give low values 0.981 | locus YDL185W, strain tfp1, hits give low values 0.957 | locus YDL192W, strain arf1, hits give low values 0.975 | locus YDR001C, strain nth1, hits give low values 0.977 | locus YDR069C, strain doa4, hits give low values 0.938 | locus YDR101C, strain arx1, hits give low values 0.983 | locus YDR137W, strain rgp1, hits give low values 0.939 | locus YDR150W, strain NUM1, hits give low values 0.982 | locus YDR159W, strain sac3, hits give low values 0.901 | locus YDR162C, strain NBP2, hits give low values 0.92 | locus YDR195W, strain ref2 1.03 | locus YDR297W, strain sur2, hits give low values 0.988 | locus YDR318W, strain mcm21, hits give low values 0.976 | locus YDR334W, strain swr1, hits give low values 0.961 | locus YDR335W, strain msn5, hits give low values 0.975 | locus YDR388W, hits give low values 0.98 | locus YDR392W, strain spt3, hits give low values 0.836 | locus YDR502C, strain sam2, hits give low values 0.984 | locus YEL003W, strain gim4, hits give low values 0.953 | locus YEL037C, strain rad23, hits give low values 0.962 | locus YEL061C, strain CIN8 (second series), hits give low values 0.962 | locus YEL061C, strain CIN8, hits give low values 0.979 | locus YER015W, strain faa2, hits give low values 0.966 | locus YER016W, strain bim1, hits give low values 0.97 | locus YER110C, hits give low values 0.977 | locus YER111C, strain swi4, hits give low values 0.975 | locus YER155C, strain BEM2 (second series), hits give low values 0.959 | locus YER155C, strain BEM2, hits give low values 0.998 | locus YER167W, strain BCK2, hits give low values 0.99 | locus YFR010W, strain ubp6, hits give low values 0.942 | locus YGL078C, strain dbp3, hits give low values 0.984 | locus YGL086W, strain mad1, hits give low values 0.989 | locus YGL167C, strain pmr1, hits give low values 0.956 | locus YGL173C, strain kem1, hits give low values 0.956 | locus YGL227W, strain vid30, hits give low values 0.961 | locus YGL240W, strain doc1, hits give low values 0.933 | locus YGL248W, strain PDE1, hits give low values 0.957 | locus YGR078C, strain PAC10, hits give low values 0.973 | locus YGR135W, strain pre9, hits give low values 0.97 | locus YGR229C, strain SMI1, hits give low values 0.947 | locus YGR252W, strain gcn5, hits give low values 0.937 | locus YHR013C, strain ard1, hits give low values 0.968 | locus YHR027C, strain rpn1, hits give low values 1 | locus YHR030C, strain SLT2, hits give low values 0.986 and 1.02 | locus YHR079C, strain IRE1 (second series), hits give low values 0.988 | locus YHR079C, strain IRE1, hits give low values 1 | locus YHR094C, strain hxt1, hits give low values 0.985 | locus YHR129C, strain ARP1, hits give low values 0.983 | locus YHR142W, strain chs7, hits give low values 0.912 | locus YHR200W, strain rpn10, hits give low values 0.984 | locus YIL066C, strain RNR3, hits give low values 0.961 | locus YIL073C, strain SPO22, hits give low values 0.988 | locus YIL125W, strain kgd1, hits give low values 0.981 | locus YIR030C, strain dcg1, hits give low values 0.989 | locus YJL092W, strain hpr5, hits give low values 0.944 | locus YJL095W, strain BCK1 (second series), hits give low values 0.96 | locus YJL095W, strain BCK1, hits give low values 0.958 and 1.02 | locus YJL115W, strain asf1, hits give low values 0.962 | locus YJL129C, strain trk1, hits give low values 0.942 | locus YJL134W, strain LCB3, hits give low values 0.971 | locus YJL154C, strain vps35, hits give low values 0.985 | locus YJL164C, strain tpk1, hits give low values 0.974 | locus YJL166W, strain qcr8, hits give low values 0.935 | locus YJL168C, strain set2, hits give low values 0.986 | locus YJL187C, strain SWE1 (second series), hits give low values 0.981 | locus YJL187C, strain SWE1, hits give low values 0.964 | locus YJR043C, strain POL32, hits give low values 0.996 | locus YJR066W, strain TOR1, hits give low values 0.967
active: locus YCL011C, strain gbp2, hits give low values 0.906 | locus YGL253W, strain hxk2, hits give low values 0.903
